# Data from PMC12529666, “Dysregulation of AGO2-miRNA dynamics underlies the AGO2-associated Lessel–Kreienkamp syndrome”.
# Legend:
# Assay in all cases: RNA Bind-n-Seq (nitrocellulose filter binding and sequencing); miR-122 guide loaded in AGO2; 60 min incubation; 30 mM Tris pH 8.0, 100 mM potassium acetate, 2 mM magnesium acetate, 0.5 mM TCEP, 0.005% NP-40, 0.01 mg/ml yeast tRNA; 3 nM AGO2-miR-122, 100 nM RNA library; 60; high values mean tight binding
# Conditions in all cases: protein: recombinant; tags: His6 (N-terminal, pFastBac HTA)
# [1] = biological target: AGO2 L192P (Homo sapiens, UniProt Q9UKV8 1-859, L192P;S387D;S824A;S828D;S831D;S834A)
# Chain of AGO2 L192P (Q9UKV8 whole entry L192P/S387D/S824A/S828D/S831D/S834A): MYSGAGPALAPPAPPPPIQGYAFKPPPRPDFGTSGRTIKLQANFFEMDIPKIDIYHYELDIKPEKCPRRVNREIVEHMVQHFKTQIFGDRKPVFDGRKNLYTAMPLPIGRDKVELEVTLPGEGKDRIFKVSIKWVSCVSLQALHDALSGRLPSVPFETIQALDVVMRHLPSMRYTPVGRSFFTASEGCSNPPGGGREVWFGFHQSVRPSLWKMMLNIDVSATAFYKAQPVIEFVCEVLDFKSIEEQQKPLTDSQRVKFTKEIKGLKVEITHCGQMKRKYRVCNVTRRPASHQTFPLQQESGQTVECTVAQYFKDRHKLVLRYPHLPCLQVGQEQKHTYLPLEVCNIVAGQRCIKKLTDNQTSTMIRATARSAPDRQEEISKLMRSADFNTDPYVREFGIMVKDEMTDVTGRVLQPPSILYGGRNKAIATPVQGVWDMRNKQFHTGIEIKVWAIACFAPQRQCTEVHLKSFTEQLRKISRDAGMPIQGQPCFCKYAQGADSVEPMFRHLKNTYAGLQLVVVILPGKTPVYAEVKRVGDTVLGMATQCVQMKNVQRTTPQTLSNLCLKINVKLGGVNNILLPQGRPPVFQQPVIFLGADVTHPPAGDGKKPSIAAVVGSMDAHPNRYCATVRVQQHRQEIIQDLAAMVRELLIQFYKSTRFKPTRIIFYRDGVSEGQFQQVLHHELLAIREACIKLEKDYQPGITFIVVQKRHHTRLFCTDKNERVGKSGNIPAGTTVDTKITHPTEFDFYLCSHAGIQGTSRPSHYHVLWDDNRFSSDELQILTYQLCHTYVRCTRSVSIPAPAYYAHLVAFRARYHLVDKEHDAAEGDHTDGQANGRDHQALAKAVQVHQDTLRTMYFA
# Procedure, shortened: (§1)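 Fold enrichment is each target's read fraction divided by its read fraction in the input library. Sf9 insect cells expressed His-tagged AGO2 from baculovirus; the protein was loaded with a synthetic guide RNA and purified by Ni-NTA and a biotinylated capture oligo. The bound RNA was extracted, reverse-transcribed, barcode-amplified and sequenced on Illumina.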
# [2] = biological target: AGO2 A367P (Homo sapiens, UniProt Q9UKV8 1-859, A367P;S387D;S824A;S828D;S831D;S834A)
# Chain of AGO2 A367P (Q9UKV8 whole entry A367P/S387D/S824A/S828D/S831D/S834A): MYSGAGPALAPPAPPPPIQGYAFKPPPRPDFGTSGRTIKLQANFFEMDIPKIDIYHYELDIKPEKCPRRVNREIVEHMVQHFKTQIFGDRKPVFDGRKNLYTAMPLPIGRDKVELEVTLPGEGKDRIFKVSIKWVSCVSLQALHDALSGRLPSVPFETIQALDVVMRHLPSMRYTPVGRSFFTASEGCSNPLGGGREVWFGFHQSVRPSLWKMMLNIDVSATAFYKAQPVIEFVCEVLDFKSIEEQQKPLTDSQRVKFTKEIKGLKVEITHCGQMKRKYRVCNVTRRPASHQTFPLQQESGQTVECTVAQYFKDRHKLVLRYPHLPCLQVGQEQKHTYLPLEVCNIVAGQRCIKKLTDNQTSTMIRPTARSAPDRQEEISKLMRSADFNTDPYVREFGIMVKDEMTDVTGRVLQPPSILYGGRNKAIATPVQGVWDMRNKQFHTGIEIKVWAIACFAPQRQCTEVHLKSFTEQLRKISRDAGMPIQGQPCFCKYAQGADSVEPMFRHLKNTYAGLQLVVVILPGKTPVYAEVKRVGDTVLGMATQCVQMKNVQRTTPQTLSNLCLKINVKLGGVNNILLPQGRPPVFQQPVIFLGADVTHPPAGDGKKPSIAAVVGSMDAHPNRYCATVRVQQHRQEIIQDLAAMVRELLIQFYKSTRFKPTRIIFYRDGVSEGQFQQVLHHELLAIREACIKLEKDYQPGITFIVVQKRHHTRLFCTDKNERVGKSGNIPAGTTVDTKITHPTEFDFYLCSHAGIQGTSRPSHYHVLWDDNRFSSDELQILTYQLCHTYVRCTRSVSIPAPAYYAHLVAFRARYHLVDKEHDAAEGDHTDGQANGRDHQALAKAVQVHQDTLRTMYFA
# Procedure, shortened: as §1
# [3] = biological target: AGO2 T357M (Homo sapiens, UniProt Q9UKV8 1-859, T357M;S387D;S824A;S828D;S831D;S834A)
# Chain of AGO2 T357M (Q9UKV8 whole entry T357M/S387D/S824A/S828D/S831D/S834A): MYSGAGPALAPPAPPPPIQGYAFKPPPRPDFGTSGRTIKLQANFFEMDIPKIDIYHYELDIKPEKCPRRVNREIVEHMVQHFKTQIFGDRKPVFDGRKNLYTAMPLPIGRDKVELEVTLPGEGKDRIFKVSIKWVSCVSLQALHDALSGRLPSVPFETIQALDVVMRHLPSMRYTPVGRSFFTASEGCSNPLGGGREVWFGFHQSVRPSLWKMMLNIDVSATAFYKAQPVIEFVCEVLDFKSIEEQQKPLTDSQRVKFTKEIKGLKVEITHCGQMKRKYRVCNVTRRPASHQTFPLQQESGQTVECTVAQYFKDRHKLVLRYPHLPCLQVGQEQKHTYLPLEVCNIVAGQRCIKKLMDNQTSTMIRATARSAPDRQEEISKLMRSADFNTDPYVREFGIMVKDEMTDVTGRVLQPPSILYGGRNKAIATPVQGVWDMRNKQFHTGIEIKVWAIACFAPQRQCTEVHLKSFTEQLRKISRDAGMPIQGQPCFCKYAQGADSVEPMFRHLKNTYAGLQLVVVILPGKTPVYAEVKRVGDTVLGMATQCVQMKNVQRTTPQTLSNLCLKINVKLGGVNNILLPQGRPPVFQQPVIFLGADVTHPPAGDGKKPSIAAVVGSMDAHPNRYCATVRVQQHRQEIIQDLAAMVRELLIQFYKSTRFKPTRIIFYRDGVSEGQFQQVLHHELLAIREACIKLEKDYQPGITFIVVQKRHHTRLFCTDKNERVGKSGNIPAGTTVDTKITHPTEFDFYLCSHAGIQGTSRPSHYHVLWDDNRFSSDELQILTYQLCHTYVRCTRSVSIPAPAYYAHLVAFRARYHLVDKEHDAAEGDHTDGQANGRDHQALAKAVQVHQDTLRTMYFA
# Procedure, shortened: as §1
# [4] = biological target: AGO2 F182del (Homo sapiens, UniProt Q9UKV8 1-859, S387D;S824A;S828D;S831D;S834A;del182-182)
# Chain of AGO2 F182del (Q9UKV8 other isoform, or with tags, fused parts or gaps S387D;S824A;S828D;S831D;S834A;del182-182): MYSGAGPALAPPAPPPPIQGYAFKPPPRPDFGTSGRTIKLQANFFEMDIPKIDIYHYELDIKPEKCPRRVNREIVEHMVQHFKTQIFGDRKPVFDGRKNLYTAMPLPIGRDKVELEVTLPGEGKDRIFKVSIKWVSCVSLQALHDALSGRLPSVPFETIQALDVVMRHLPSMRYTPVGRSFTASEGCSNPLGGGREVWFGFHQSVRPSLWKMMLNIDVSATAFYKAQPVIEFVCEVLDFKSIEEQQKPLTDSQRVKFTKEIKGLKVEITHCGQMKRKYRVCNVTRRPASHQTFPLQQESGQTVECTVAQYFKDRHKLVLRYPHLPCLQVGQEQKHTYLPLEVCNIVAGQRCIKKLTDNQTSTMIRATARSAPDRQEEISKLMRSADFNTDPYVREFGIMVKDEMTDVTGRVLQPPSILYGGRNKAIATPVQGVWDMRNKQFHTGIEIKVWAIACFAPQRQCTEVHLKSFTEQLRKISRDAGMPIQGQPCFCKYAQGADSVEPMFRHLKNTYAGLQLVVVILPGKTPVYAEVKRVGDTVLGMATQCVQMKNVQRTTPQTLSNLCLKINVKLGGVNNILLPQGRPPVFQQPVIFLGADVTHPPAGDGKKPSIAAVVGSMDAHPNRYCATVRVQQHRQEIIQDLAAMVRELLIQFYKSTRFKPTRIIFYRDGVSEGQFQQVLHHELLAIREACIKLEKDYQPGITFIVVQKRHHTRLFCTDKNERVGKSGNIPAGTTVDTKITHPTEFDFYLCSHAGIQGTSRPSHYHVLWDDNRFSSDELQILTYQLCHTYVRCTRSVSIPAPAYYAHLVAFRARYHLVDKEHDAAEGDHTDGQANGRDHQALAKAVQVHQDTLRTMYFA
# Procedure, shortened: as §1
Binder,binding signal [1],binding signal [2],binding signal [3],binding signal [4]
"ATACCCCA (ssRNA, constant regions annealed to DNA blockers; guide miR-122 5' phosphate) RNA 1: GAGUUCUACAGUCCGACGAUCCCAACAUACCCCACACCUGGAAUUCUCGGGUGCCAA RNA 2: UGGAGUGUGACAAUGGUGUUUG DNA 1: GATCGTCGGACTGTAGAACTC DNA 2: TTGGCACCCGAGAATTCCA",0.5 fold enrichment over input,0.177 fold enrichment over input,0.552 fold enrichment over input,0.199 fold enrichment over input
"ATACCCTA (ssRNA, constant regions annealed to DNA blockers; guide miR-122 5' phosphate) RNA 1: GAGUUCUACAGUCCGACGAUCCCAACAUACCCUACACCUGGAAUUCUCGGGUGCCAA RNA 2: UGGAGUGUGACAAUGGUGUUUG DNA 1: GATCGTCGGACTGTAGAACTC DNA 2: TTGGCACCCGAGAATTCCA",0.447 fold enrichment over input,0.148 fold enrichment over input,0.496 fold enrichment over input,–
"GCACCCTG (ssRNA, constant regions annealed to DNA blockers; guide miR-122 5' phosphate) RNA 1: GAGUUCUACAGUCCGACGAUCCCAACGCACCCUGCACCUGGAAUUCUCGGGUGCCAA RNA 2: UGGAGUGUGACAAUGGUGUUUG DNA 1: GATCGTCGGACTGTAGAACTC DNA 2: TTGGCACCCGAGAATTCCA",0.416 fold enrichment over input,0.171 fold enrichment over input,0.566 fold enrichment over input,0.176 fold enrichment over input
"GCACTTTA (ssRNA, constant regions annealed to DNA blockers; guide miR-122 5' phosphate) RNA 1: GAGUUCUACAGUCCGACGAUCCCAACGCACUUUACACCUGGAAUUCUCGGGUGCCAA RNA 2: UGGAGUGUGACAAUGGUGUUUG DNA 1: GATCGTCGGACTGTAGAACTC DNA 2: TTGGCACCCGAGAATTCCA",0.493 fold enrichment over input,0.209 fold enrichment over input,0.763 fold enrichment over input,0.122 fold enrichment over input
"GCATCTTA (ssRNA, constant regions annealed to DNA blockers; guide miR-122 5' phosphate) RNA 1: GAGUUCUACAGUCCGACGAUCCCAACGCAUCUUACACCUGGAAUUCUCGGGUGCCAA RNA 2: UGGAGUGUGACAAUGGUGUUUG DNA 1: GATCGTCGGACTGTAGAACTC DNA 2: TTGGCACCCGAGAATTCCA",0.487 fold enrichment over input,0.189 fold enrichment over input,0.676 fold enrichment over input,–
"GTACCCCA (ssRNA, constant regions annealed to DNA blockers; guide miR-122 5' phosphate) RNA 1: GAGUUCUACAGUCCGACGAUCCCAACGUACCCCACACCUGGAAUUCUCGGGUGCCAA RNA 2: UGGAGUGUGACAAUGGUGUUUG DNA 1: GATCGTCGGACTGTAGAACTC DNA 2: TTGGCACCCGAGAATTCCA",0.497 fold enrichment over input,0.247 fold enrichment over input,0.616 fold enrichment over input,0.455 fold enrichment over input
"GTACCCTA (ssRNA, constant regions annealed to DNA blockers; guide miR-122 5' phosphate) RNA 1: GAGUUCUACAGUCCGACGAUCCCAACGUACCCUACACCUGGAAUUCUCGGGUGCCAA RNA 2: UGGAGUGUGACAAUGGUGUUUG DNA 1: GATCGTCGGACTGTAGAACTC DNA 2: TTGGCACCCGAGAATTCCA",0.468 fold enrichment over input,0.168 fold enrichment over input,0.602 fold enrichment over input,–
"GTGCTCTA (ssRNA, constant regions annealed to DNA blockers; guide miR-122 5' phosphate) RNA 1: GAGUUCUACAGUCCGACGAUCCCAACGUGCUCUACACCUGGAAUUCUCGGGUGCCAA RNA 2: UGGAGUGUGACAAUGGUGUUUG DNA 1: GATCGTCGGACTGTAGAACTC DNA 2: TTGGCACCCGAGAATTCCA",0.463 fold enrichment over input,0.178 fold enrichment over input,0.601 fold enrichment over input,–
"GCGTTCCG (ssRNA, constant regions annealed to DNA blockers; guide miR-122 5' phosphate) RNA 1: GAGUUCUACAGUCCGACGAUCCCAACGCGUUCCGCACCUGGAAUUCUCGGGUGCCAA RNA 2: UGGAGUGUGACAAUGGUGUUUG DNA 1: GATCGTCGGACTGTAGAACTC DNA 2: TTGGCACCCGAGAATTCCA",0.404 fold enrichment over input,0.149 fold enrichment over input,0.583 fold enrichment over input,–
"GCGTCTTA (ssRNA, constant regions annealed to DNA blockers; guide miR-122 5' phosphate) RNA 1: GAGUUCUACAGUCCGACGAUCCCAACGCGUCUUACACCUGGAAUUCUCGGGUGCCAA RNA 2: UGGAGUGUGACAAUGGUGUUUG DNA 1: GATCGTCGGACTGTAGAACTC DNA 2: TTGGCACCCGAGAATTCCA",0.473 fold enrichment over input,0.2 fold enrichment over input,0.656 fold enrichment over input,–
"GTGCCCTA (ssRNA, constant regions annealed to DNA blockers; guide miR-122 5' phosphate) RNA 1: GAGUUCUACAGUCCGACGAUCCCAACGUGCCCUACACCUGGAAUUCUCGGGUGCCAA RNA 2: UGGAGUGUGACAAUGGUGUUUG DNA 1: GATCGTCGGACTGTAGAACTC DNA 2: TTGGCACCCGAGAATTCCA",0.458 fold enrichment over input,0.188 fold enrichment over input,0.663 fold enrichment over input,–
"ATGCCCCG (ssRNA, constant regions annealed to DNA blockers; guide miR-122 5' phosphate) RNA 1: GAGUUCUACAGUCCGACGAUCCCAACAUGCCCCGCACCUGGAAUUCUCGGGUGCCAA RNA 2: UGGAGUGUGACAAUGGUGUUUG DNA 1: GATCGTCGGACTGTAGAACTC DNA 2: TTGGCACCCGAGAATTCCA",0.377 fold enrichment over input,0.134 fold enrichment over input,0.489 fold enrichment over input,–
"ACGTCCTG (ssRNA, constant regions annealed to DNA blockers; guide miR-122 5' phosphate) RNA 1: GAGUUCUACAGUCCGACGAUCCCAACACGUCCUGCACCUGGAAUUCUCGGGUGCCAA RNA 2: UGGAGUGUGACAAUGGUGUUUG DNA 1: GATCGTCGGACTGTAGAACTC DNA 2: TTGGCACCCGAGAATTCCA",0.312 fold enrichment over input,0.143 fold enrichment over input,0.434 fold enrichment over input,–
"GTACTTTA (ssRNA, constant regions annealed to DNA blockers; guide miR-122 5' phosphate) RNA 1: GAGUUCUACAGUCCGACGAUCCCAACGUACUUUACACCUGGAAUUCUCGGGUGCCAA RNA 2: UGGAGUGUGACAAUGGUGUUUG DNA 1: GATCGTCGGACTGTAGAACTC DNA 2: TTGGCACCCGAGAATTCCA",0.446 fold enrichment over input,0.161 fold enrichment over input,0.636 fold enrichment over input,–
"GTATCCTA (ssRNA, constant regions annealed to DNA blockers; guide miR-122 5' phosphate) RNA 1: GAGUUCUACAGUCCGACGAUCCCAACGUAUCCUACACCUGGAAUUCUCGGGUGCCAA RNA 2: UGGAGUGUGACAAUGGUGUUUG DNA 1: GATCGTCGGACTGTAGAACTC DNA 2: TTGGCACCCGAGAATTCCA",0.448 fold enrichment over input,0.17 fold enrichment over input,0.563 fold enrichment over input,0.121 fold enrichment over input
"GTGTTTTA (ssRNA, constant regions annealed to DNA blockers; guide miR-122 5' phosphate) RNA 1: GAGUUCUACAGUCCGACGAUCCCAACGUGUUUUACACCUGGAAUUCUCGGGUGCCAA RNA 2: UGGAGUGUGACAAUGGUGUUUG DNA 1: GATCGTCGGACTGTAGAACTC DNA 2: TTGGCACCCGAGAATTCCA",0.467 fold enrichment over input,0.167 fold enrichment over input,0.565 fold enrichment over input,–
"ATGTTTTG (ssRNA, constant regions annealed to DNA blockers; guide miR-122 5' phosphate) RNA 1: GAGUUCUACAGUCCGACGAUCCCAACAUGUUUUGCACCUGGAAUUCUCGGGUGCCAA RNA 2: UGGAGUGUGACAAUGGUGUUUG DNA 1: GATCGTCGGACTGTAGAACTC DNA 2: TTGGCACCCGAGAATTCCA",0.387 fold enrichment over input,0.134 fold enrichment over input,0.541 fold enrichment over input,–
"GTGTCCTA (ssRNA, constant regions annealed to DNA blockers; guide miR-122 5' phosphate) RNA 1: GAGUUCUACAGUCCGACGAUCCCAACGUGUCCUACACCUGGAAUUCUCGGGUGCCAA RNA 2: UGGAGUGUGACAAUGGUGUUUG DNA 1: GATCGTCGGACTGTAGAACTC DNA 2: TTGGCACCCGAGAATTCCA",0.451 fold enrichment over input,0.158 fold enrichment over input,0.528 fold enrichment over input,–
"GTGTTTCA (ssRNA, constant regions annealed to DNA blockers; guide miR-122 5' phosphate) RNA 1: GAGUUCUACAGUCCGACGAUCCCAACGUGUUUCACACCUGGAAUUCUCGGGUGCCAA RNA 2: UGGAGUGUGACAAUGGUGUUUG DNA 1: GATCGTCGGACTGTAGAACTC DNA 2: TTGGCACCCGAGAATTCCA",0.477 fold enrichment over input,0.178 fold enrichment over input,0.587 fold enrichment over input,–
"ACGCCTTG (ssRNA, constant regions annealed to DNA blockers; guide miR-122 5' phosphate) RNA 1: GAGUUCUACAGUCCGACGAUCCCAACACGCCUUGCACCUGGAAUUCUCGGGUGCCAA RNA 2: UGGAGUGUGACAAUGGUGUUUG DNA 1: GATCGTCGGACTGTAGAACTC DNA 2: TTGGCACCCGAGAATTCCA",0.367 fold enrichment over input,0.164 fold enrichment over input,0.54 fold enrichment over input,–
"ACGTTCTA (ssRNA, constant regions annealed to DNA blockers; guide miR-122 5' phosphate) RNA 1: GAGUUCUACAGUCCGACGAUCCCAACACGUUCUACACCUGGAAUUCUCGGGUGCCAA RNA 2: UGGAGUGUGACAAUGGUGUUUG DNA 1: GATCGTCGGACTGTAGAACTC DNA 2: TTGGCACCCGAGAATTCCA",0.434 fold enrichment over input,0.184 fold enrichment over input,0.53 fold enrichment over input,0.195 fold enrichment over input
"ATATCTTG (ssRNA, constant regions annealed to DNA blockers; guide miR-122 5' phosphate) RNA 1: GAGUUCUACAGUCCGACGAUCCCAACAUAUCUUGCACCUGGAAUUCUCGGGUGCCAA RNA 2: UGGAGUGUGACAAUGGUGUUUG DNA 1: GATCGTCGGACTGTAGAACTC DNA 2: TTGGCACCCGAGAATTCCA",0.409 fold enrichment over input,0.138 fold enrichment over input,0.513 fold enrichment over input,–
